High-throughput results as filed in PubChem BioAssay.
TDP1 block – qHTS Assay for Inhibitors of Tyrosyl-DNA Phosphodiesterase (TDP1); Tyrosyl-DNA phosphodiesterase 1 (Homo sapiens), Q9NUW8; recombinant TDP1, AlphaScreen DNA substrate cleavage; Potency, µM (series often up to 130 µM), actives largely listed as inhibitors; actives 0.28% (n = 350,000); AID 485290, 2010; also: nearly all actives have a fitted effect of over 40% in size
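Enzyme-compound mixtures sat 15 min at room temperature, followed by a 5 min reaction with 15 nM final substrate and 10 min with AlphaScreen beads. Recombinant human Tdp1 was used at 1 nM final.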
JMJD2E inh – qHTS Assay for Inhibitors of Human Jumonji Domain Containing 2E (JMJD2E). Lysine-specific demethylase 4E (Homo sapiens), B2RXH2. JMJD2E catalytic domain, FDH-coupled NADH fluorescence (FDH is formaldehyde dehydrogenase). Potency, µM (highest dose often 57.1 µM), most hits filed as inhibitors. actives 1.6% (n = 230,000). AID 2147, 2009; active = well fitted inhibition curve with a large enough effect, not every such curve was filed as active; inconclusive = small, poorly fitted or top-dose-only effect, or another doubt; inactive = no such curve, though single readings can be large or run the other way; also: nearly all actives have a fitted effect of over 50% in size
BLM helicase inh – qHTS Assay for Inhibitors of Bloom's syndrome helicase (BLM) | recombinant BLM DNA unwinding, fluorescence dequenching | Potency, µM (series often up to 56.1 µM), most hits filed as inhibitors | actives 0.2% (n = 350,000); also: nearly all actives have a fitted effect of over 35% in size
RECQ1 helicase – qHTS Assay for Inhibitors of RecQ-Like Dna Helicase 1 (RECQ1). ATP-dependent DNA helicase Q1 (Homo sapiens), P46063. Potency, µM (top dose mostly 57.3 µM), usual class: inhibitors. AID 2549, 2010. RECQ1 DNA unwinding, red fluorescence kinetic read. actives 0.54% (n = 240,000); also: nearly all actives have a fitted effect of over 30% in size
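50 nM RECQ1T1 preincubated 15 min with compound in Tris pH 8.0 buffer with MgCl2, DTT, Tween-20 and 2.5 ug/ml poly(dI-dC); started with 200 nM TAMRA/BHQ-2 forked duplex and 2 mM ATP. Unwinding read as fluorescence (525/598 nm), two reads 2 h apart.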
L3MBTL1 block – qHTS Assay for the Inhibitors of L3MBTL1; Lethal(3)malignant brain tumor-like protein 1 (Homo sapiens), Q9Y468; AlphaScreen L3MBTL1–H3K9me1 peptide binding; Potency, µM (top dose mostly 57.1 µM), most hits filed as inhibitors; actives 0.66% (n = 230,000); AID 485360, 2010; also: nearly all actives have a fitted effect of over 60% in size
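Read-out is AlphaScreen signal from streptavidin donor and nickel chelate acceptor beads (10 ug/mL final each) bridging L3MBTL1 (50 nM) and biotinylated K9-monomethylated H3(1-15) peptide (75 nM), after 30 min compound exposure at room temperature.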
APE1 inh – qHTS Assay for Inhibitors of the Human Apurinic/apyrimidinic Endonuclease 1 (APE1) | recombinant APE1, TAMRA/BHQ-2 abasic DNA cleavage fluorescence | Potency, µM (titrated, usually from 65.8 µM), usual class: inhibitors | actives 0.35% (n = 350,000) | AID 2517, 2012; also: nearly all actives have a fitted effect of over 55% in size
Target sequence (P27695 whole entry, looked up): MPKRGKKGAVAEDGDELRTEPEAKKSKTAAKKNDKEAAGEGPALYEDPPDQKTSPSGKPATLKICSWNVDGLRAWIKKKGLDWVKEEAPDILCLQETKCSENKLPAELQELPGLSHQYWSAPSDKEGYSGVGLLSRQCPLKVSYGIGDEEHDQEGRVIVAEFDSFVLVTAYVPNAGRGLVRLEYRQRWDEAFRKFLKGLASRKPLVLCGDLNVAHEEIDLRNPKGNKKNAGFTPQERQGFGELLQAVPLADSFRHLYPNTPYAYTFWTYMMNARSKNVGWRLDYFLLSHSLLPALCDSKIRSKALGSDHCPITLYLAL
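Step 1: APE1 (0.75 nM) with compound, 15 min RT. Step 2: add 50 nM fluorophore/quencher THF duplex. Step 3: three fluorescence reads 60 s apart (525/598 nm); read 3 minus read 1 = reaction progress.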
Large screens that a line does not name were inactive. This is one part of a sample in which hits are shown more often than they occur. Unless noted, calls follow the shape of the dose curve; as a rule, active = well fitted curve in the direction sought with a large enough effect; inconclusive = small, poorly fitted or top-dose-only effect, or another doubt; inactive = no such curve, though single readings can be large; an effect the other way counts as inactive or inconclusive.

COc1ccc2nc(S(=O)Cc3ncc(C)c(OC)c3C)[nH]c2c1 (centres undefined)	JMJD2E inh 25.1µM
CCOc1ccccc1-c1c2cc(O)c(=O)cc-2oc2cc(O)c(O)cc12	BLM helicase inh 10µM, L3MBTL1 block 1.26µM
COc1cccc(N2C(=O)c3ccccc3C2=O)c1	none (no result: JMJD2E inh, BLM helicase inh, RECQ1 helicase, L3MBTL1 block, APE1 inh)
CCCC[C@H](O)c1ccccc1	none (no result: TDP1 block, JMJD2E inh, RECQ1 helicase, L3MBTL1 block, APE1 inh)
CC/C(=N\NC(=O)C(N)=O)c1ccccc1O	JMJD2E inh 8.9µM
COc1ccc2c(c1)c(=O)oc1cc(OCC(=O)NC3CC3)ccc12	JMJD2E inh inconclusive, APE1 inh inconclusive (no result: TDP1 block)
CCCCNc1cc(C(=O)O)cc(S(N)(=O)=O)c1Oc1ccccc1	JMJD2E inh 25µM
Nc1c(C(=O)NCc2ccco2)sc2nc3c(cc12)C(=O)CCC3	L3MBTL1 block 32µM, APE1 inh inconclusive
COc1ccc(C2c3c(N)nc(CCc4ccccc4)nc3Oc3ccc4ccccc4c32)cc1OC (centres undefined)	none (no result: JMJD2E inh, BLM helicase inh, RECQ1 helicase, L3MBTL1 block, APE1 inh)
O=c1c2ccc(Cl)cc2nc(-c2cccc(C(F)(F)F)c2)n1O	JMJD2E inh 32µM
COc1ccc(/C=N/NC(=O)Cn2cnc3c2c(=O)n(C)c(=O)n3C)c(OC)c1OC	none (no result: TDP1 block)
C/C(=N\OCC(=O)N/N=C/c1ccccc1O)c1cccs1	JMJD2E inh 22.4µM (no result: L3MBTL1 block)
CCn1ccnc1CN1CCc2c([nH]c3ccccc23)C1C1CCCCC1 (centres undefined)	JMJD2E inh 28µM
CN(C)Cc1cc(C(C)(C)C)cc(C(C)(C)C)c1O	none
COc1ccc(C(=O)COC(=O)c2ccc(Cl)nc2)cc1OC	none (no result: JMJD2E inh, BLM helicase inh, RECQ1 helicase)
COc1ccccc1CCNC(=O)Cn1c(=O)oc2ccccc21	TDP1 block 18µM (no result: JMJD2E inh, RECQ1 helicase, L3MBTL1 block)
CN1c2ccccc2C(C)(C)C12C=Nc1c(ccc3ccccc13)O2 (centres undefined)	JMJD2E inh 25µM, L3MBTL1 block inconclusive
COc1ccc(C(=O)COC(=O)c2ccccc2O)c(OC)c1	L3MBTL1 block 8.9µM (no result: JMJD2E inh, BLM helicase inh, RECQ1 helicase)
COc1ccccc1N1C(=N)S/C(=C\c2ccc(-c3ccccc3C(=O)O)o2)C1=O	TDP1 block 11µM, RECQ1 helicase inconclusive, L3MBTL1 block inconclusive, APE1 inh 28µM
COc1ccccc1-c1cc(=O)c2cc(O)ccc2o1	none (no result: L3MBTL1 block)
CC(=O)Nc1cc(NC(C)=O)cc(C(=O)NCC2(N3CCOCC3)CCCCC2)c1	TDP1 block 22µM, APE1 inh inconclusive (no result: JMJD2E inh, BLM helicase inh, RECQ1 helicase)
Cc1ccc(Nc2nc(N)nc(CN3CCCCCC3)n2)cc1	L3MBTL1 block inconclusive
c1ccc(-c2nnc(-c3ccccn3)s2)nc1	JMJD2E inh 2.8µM (no result: L3MBTL1 block)
CN1C(=O)c2cccc(N(C)C)c2C1=O	none
COc1ccc(C2CC(=O)c3cnc(NC(=O)c4ccco4)nc3C2)cc1 (centres undefined)	none (no result: JMJD2E inh, RECQ1 helicase, L3MBTL1 block)
Nc1nc(CN2CCCCCC2)nc(Nc2ccccc2)n1	JMJD2E inh inconclusive, L3MBTL1 block 28µM
CCc1nn2c(=O)cc(COc3cccc(NC(=O)c4ccco4)c3)nc2s1	TDP1 block 50µM (no result: JMJD2E inh, RECQ1 helicase, L3MBTL1 block)
Cc1ccc(NC(=O)CN2C(=O)S/C(=C\c3ccc(-c4cccc(C(=O)O)c4C)o3)C2=O)cc1C	TDP1 block 79µM, JMJD2E inh inconclusive, BLM helicase inh inconclusive, APE1 inh inconclusive
CN(C)Cc1cc(O)c(CN(C)C)cc1O	TDP1 block inconclusive, JMJD2E inh inconclusive, L3MBTL1 block 3.2µM, APE1 inh inconclusive
COc1ccc(C2C3C=CCC(c4cccc(-c5ccc(N(C)C)cc5)c4)C3C(=O)N2Cc2ccccc2)cc1Cl (centres undefined)	none (no result: JMJD2E inh, L3MBTL1 block)
Cc1nc(-c2coc3c(CN(C)C)c(O)ccc3c2=O)cs1	JMJD2E inh 28µM (no result: L3MBTL1 block)
COc1cc(/C=C/C(=O)CC(=O)/C=C/c2ccc(O)c(OC)c2)ccc1O	JMJD2E inh 35µM
